Screening results: PubChem BioAssay, The Scripps Research Institute Molecular Screening Center
Most compounds without a hit are left out; they make up all but 2.3% or so of the library.
CHO-K1 Ca antag = counter-screen for M1 antagonists: effect in parental CHO-K1 cells | ATP-induced calcium, Fluo-8 fluorescence | inhibition, % at 3 µM | actives 0.6% (n = 360,000);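 active = inhibition above a per-plate cutoff, the plate's mean sample inhibition plus 3 SD, cut at about 24% in these data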
M1 ag = human M1 muscarinic receptor agonists, primary screen, Fluo-8 calcium fluorescence, CHO-K1 cells, HTS; activation, % at 3 µM; actives 0.33% (n = 360,000); CHO-K1 hM1, agonist mode; 0% DMSO, 100% acetylcholine EC100;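 active = activation above the run's mean compound activation plus 3 SD, cut at about 16% in these data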;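 also: peak over basal fluorescence ratio within a 140 s kinetic read after compound addition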
Target sequence (P11229 whole entry, looked up): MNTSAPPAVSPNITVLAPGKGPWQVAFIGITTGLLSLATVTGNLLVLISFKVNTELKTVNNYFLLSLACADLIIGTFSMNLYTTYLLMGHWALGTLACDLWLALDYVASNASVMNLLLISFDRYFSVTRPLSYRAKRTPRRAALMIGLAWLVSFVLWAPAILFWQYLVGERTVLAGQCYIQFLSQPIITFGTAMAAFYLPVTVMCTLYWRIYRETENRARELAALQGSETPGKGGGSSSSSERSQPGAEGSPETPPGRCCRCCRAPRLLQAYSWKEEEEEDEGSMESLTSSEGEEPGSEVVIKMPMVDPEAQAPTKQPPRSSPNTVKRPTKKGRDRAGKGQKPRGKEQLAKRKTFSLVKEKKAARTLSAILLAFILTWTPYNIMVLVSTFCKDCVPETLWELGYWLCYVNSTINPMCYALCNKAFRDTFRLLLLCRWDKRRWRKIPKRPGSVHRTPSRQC
M1 ag parental = counter-screen for M1 agonists: effect in parental CHO-K1 cells; Fluo-8 calcium fluorescence; scaled to maximal ATP response, vehicle zero; activation, % at 3 µM; actives 0.48% (n = 360,000); AID 602248, 2012; in the data active = activation above about 15%;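 also: untransfected CHO-K1 host cells lacking M1 receptor as counterscreen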
CHO-K1 Ca PAM = nonselective calcium activators in parental CHO-K1 cells, primary screen, counter-screen for M1 PAM project, cell-based, Fluo-8 calcium fluorescence, full deck, 1536-well; activation, % at 3 µM; ATP EC20; 0% at ATP EC20, 100% at ATP max; actives 0.02% (n = 360,000); AID 602247, 2012;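 active = activation above the run cutoff, the mean activation of all test compounds plus 3 SD, cut at about 40% in these data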;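 also: peak over basal fluorescence ratio in a 140 s read after ATP addition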
CHRM1 PAM = human M1 muscarinic receptor positive allosteric modulators, primary screen, CHO-K1 cells, Fluo-8 calcium fluorescence, 1536-well; Muscarinic acetylcholine receptor M1 (Homo sapiens), P11229; CHO-K1 hM1, ACh EC20; 0% = ACh EC20, 100% = maximal ACh; activation, % at 3 µM; actives 0.088% (n = 360,000); in the data active = activation above about 19%, passing the limit was not always enough
M1 antag = human M1 muscarinic receptor antagonists, primary screen, CHO-K1 cells, Fluo-8 calcium fluorescence, 1536-well | actives 1.3% (n = 360,000) | CHO-K1 hM1, ACh EC80 antagonist | AID 588852, 2011 | inhibition, % at 3 µM | Muscarinic acetylcholine receptor M1 (Homo sapiens), P11229;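 active = percent inhibition above its own plate's cutoff, namely the mean of that plate's compound wells plus 3 SD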;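 also: peak over basal fluorescence ratio during 140 s after agonist addition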
Each line names hits and unclear results; the compound was inactive in the other large screens; ! = not active in a repeat.

COc1ccc(C(=O)C2CCN(C(=S)NCCc3ccccc3)CC2)cc1	none
CC(C)CCNC(=S)Nc1ccc([N+](=O)[O-])cc1	CHO-K1 Ca antag 29
CCOC(=O)N1CCN(CC(O)COc2ccc(OC)cc2C(C)(C)C)CC1 (centres undefined)	none
CCS(=O)(=O)c1ncc(Cl)c(C(=O)Nc2ccc(S(=O)(=O)N(C)c3ccccc3)cc2)n1	M1 antag 87.6
CC(=O)ON1C(C)(C)Cc2noc(N)c2C1(C)C	none
C[n+]1c2cc(N)ccc2cc2ccc(N)cc21	CHO-K1 Ca antag 25!, M1 ag 205, M1 ag parental 210
CCN1/C(=C/C=C/c2oc3ccc(-c4ccccc4)cc3[n+]2CC)Oc2ccc(-c3ccccc3)cc21	CHO-K1 Ca antag 102, M1 ag 599, M1 ag parental 857, M1 antag 103
Cc1cc(/C=C2\Sc3ccccc3N2C)cc(C)[n+]1CC1CCCO1 (centres undefined)	none
O=C(Cn1cnc2c(NCc3ccccc3)ncnc21)NCc1ccccc1	none
CCCCCCCc1c(O)nc(SCCN(C)C)[nH]c1=O	none
CCOC(=O)CSc1ncnc2c1sc1nc(N3CCOCC3)c3c(c12)CCCC3	CHO-K1 Ca antag 34
O=C(NCCc1nnc2ccc(N3CCCC3)nn12)c1ccccc1	none
CCn1c(=O)cc(SCC(=O)Nc2cccnc2)c2ccccc21	CHO-K1 Ca antag 25
CC(CNS(=O)(=O)c1ccc2c(c1)NC(=O)CCS2)c1ccccc1 (centres undefined)	M1 ag parental 18.1
O=C(c1ccc(Cl)cc1)C1CCCN(Cc2ccc(Oc3ncccn3)cc2)C1 (centres undefined)	M1 antag 62
CC(C)CCNC(=S)Nc1ccc(Br)cc1	none
CCn1nc(C)c(NS(=O)(=O)c2ccccc2)c1C	none
COc1cccc(CC(NC(C)=O)C(=O)NC2CCN(C(=O)c3ccc(Cl)cc3)CC2)c1OC (centres undefined)	CHRM1 PAM 29.5
O=C(Nc1nc2ccc(F)cc2s1)C1CCN(S(=O)(=O)c2cc([N+](=O)[O-])ccc2Cl)CC1	CHO-K1 Ca antag 32, M1 antag 32
ClN=C1C=CC=CC1=NCl	CHO-K1 Ca antag 34.5
CCn1cc(C(=O)NCCCN2CC(C)CC(C)C2)c(=O)c2cc(S(=O)(=O)N(C)C3CCCCC3)ccc21 (centres undefined)	none
CCOc1ccc(CCNC(=O)C(C)N2C(=O)CC(C)(C)Sc3ccccc32)cc1 (centres undefined)	none
CC1CCN(CC(O)CN2c3ccccc3Sc3ccccc32)CC1 (centres undefined)	M1 ag parental 25
Cn1cc(C(=O)N2CCc3ccccc32)cn1	none
O=C(CCN1CCCCCC1)c1ccccc1	none
CCOC(=O)N1CCN(C(=O)C2CCCCC2)CC1	none
CCC(CO)N=C1CC(C)(C)CC(=O)/C1=C(/O)CCCN1C(=O)c2ccccc2C1=O (centres undefined)	none
Cc1cccc(Nc2ncnc3c2cnn3C)c1	CHO-K1 Ca antag 29.5
O=C(CCCOC(=O)c1ccc(O)cc1O)c1ccc(Br)cc1	M1 antag 19
COc1ccc(C(=O)O)cc1S(=O)(=O)NCCCN1CCCC1=O	CHO-K1 Ca antag 25
COCCCN(C(=O)C1=COCCO1)c1c(N)n(Cc2ccccc2)c(=O)[nH]c1=O	none
CC(C)Oc1ccc(CN2CCC2(C)C(=O)Nc2ccc3c(c2)OCO3)cc1 (centres undefined)	none
CCOc1ccccc1CN1CCCC(CNS(=O)(=O)c2ccc(OC)cc2)C1 (centres undefined)	M1 antag 38
N#Cc1c(-c2ccccc2)cc2nc3ccccc3n2c1N	none
O=C(NCC(c1ccco1)N1CCc2ccccc2C1)C(=O)Nc1ccc(F)cc1F (centres undefined)	none
CN(C)C(=O)c1cccc(-c2cccc(-c3nc(C(=O)NCc4ccccc4)cc4c3[C@@H](CCO)N(S(=O)C(C)(C)C)C4)c2)c1 (some centres undefined)	CHO-K1 Ca antag 25
O=C1NC(c2cccc([N+](=O)[O-])c2)Oc2ccccc21 (centres undefined)	CHO-K1 Ca antag 27
CCO[C@@H]1OC(C(=O)NCc2ccccc2)=C[C@H](c2ccc3c(c2)OCO3)[C@H]1CCCO	none
O=C(Nc1cccnc1)Nc1cc(Cl)cc(Cl)c1	CHO-K1 Ca antag 37
C[N+](C)(C)CCOC(=O)C1(c2ccccc2)CCCC1	M1 antag 99
CC[C@H](C)C(C(=O)N1CCN(C(=O)OC(C)(C)C)CC1)n1cc(C(CC(C)C)NC(=O)OC(C)(C)C)nn1 (some centres undefined)	none
COc1ccc(CC(=O)Nc2ccc(NC(=O)c3ccccc3F)cc2)cc1	M1 ag 27
COc1ccc(NC(=O)Nc2nc(C)cc(C)n2)c(OC)c1	none
CCOC(=O)c1ccc(NC(=O)C(CC)(CC)C(=O)OCC)cc1	CHO-K1 Ca antag 25.0
NCC/C=C1/c2ccccc2CSc2ccccc21	M1 antag 69
COc1cccc(-c2ccc(NC(=O)C3CCCN(Cc4cnn(C)c4C)C3)cc2)c1 (centres undefined)	none
O=c1c2ccccc2nc(SCc2cccc(F)c2)n1-c1cccc(S(=O)(=O)N2CCCC2)c1	CHO-K1 Ca antag 27
Cc1ccc(Cl)cc1-c1cc(C(=O)NCc2cc(C(F)(F)F)cc(C(F)(F)F)c2)[nH]n1	M1 antag 46.5
Clc1ccc(CSc2nnc(NC3=NCCCCC3)s2)cc1	M1 antag 33.4
COc1ccc(C(N)c2csc(Nc3ccc(C(=O)NCCCO)cn3)n2)cc1 (centres undefined)	none
C[N+]1(CCOC(=O)C2(c3ccccc3)CCCC2)CCCCC1	M1 antag 100
O=C(Cn1cnc([N+](=O)[O-])n1)c1ccc(O)c(O)c1	none
C[C@@H]1CN([C@@H](C)CO)C(=O)CCCn2cc(nn2)CO[C@H]1CN(C)S(=O)(=O)c1cccs1	none
Cc1ccccc1N1C(=O)CC(N(O)c2ccccc2)C1=O (centres undefined)	none
COC(=O)c1ccc(-n2c(C)cc(C(=O)CSc3cccc[n+]3[O-])c2C)cc1	M1 ag parental 16.1
